Each structure is given as a SMILES string. This is part of a sample that, as a whole, favours compounds with a hit. Of some 83,000 tested, about 20% had one in any assay.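 Compound tested at a single concentration for 48 hours in 96-well plates; a percent growth value below 10 was scored as active.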 A number with no mark means an inactive call. The source made the active and inactive calls.

This test deals with HL-60(TB) leukemia. The test can be described thus: NCI-60 one-dose screen, 48 h (100 = growth as untreated, 0 = no growth, -100 = all killed). The settings on record: 10 µM unless noted.
For `O=C(Nc1ccc(Br)cc1)c1ccc(Cl)c(Cl)c1`, the growth was 19.4%.
On to `C=C(C)[C@@H]1CC[C@]2(C)[C@H](CC(=O)N[C@H]3[C@@H]4C[C@](C)(C(=O)OC)CC[C@]4(C)CC[C@]32C)[C@@]1(C)CCC#N`, for which the growth is 83.1%.
For the molecule `Nc1ccc2ccc(NS(=O)(=O)N3CCCCC3)cc2c1`, the growth is 2.41% (active).
As for `C=CCn1cc(-c2nc3ccccc3s2)c2cc(-c3ccc4c5c(cccc35)C(=O)N(CCN3CCNCC3)C4=O)ccc21`, the growth is 103%.
With `Cc1c(CN2CCN(C(=O)[C@H](C)O)CC2)sc2c(N3CCOCC3)nc(-c3cnc(N)nc3)nc12` the figure was -7.28% (active); with `COc1cc2oc(-c3ccc(NC(=O)c4ccccc4)cc3)cc(=O)c2c(OC)c1OC`, 100%.
As to `O=C(/C=C/C12c3ccccc3C(c3ccccc31)C1C(=O)NC(=O)C12)c1ccncc1` (stereo not drawn), the growth was 2.98% (active).
For the molecule `COc1ccc(C2=NNC(c3cc(Cc4ccc(O)c(C5CC(c6ccc(OC)cc6)=NN5)c4)ccc3O)C2)cc1` (stereo not drawn), the growth is 17.2%.
Consider `O=C(c1ccccc1)c1ccc(C2CCCCC2)cc1`, for which the growth is 101%.
Regarding `Nc1nc(Nc2cccc(F)c2)nc2ccccc12`, the growth was 28.6%.
In the case of `COc1ccc(Nc2ccnc(NCCCNc3ccnc4cc(Cl)ccc34)n2)cc1`, the growth was -68.6% (active).
As for `C#CCCCCCCC[C@@H]1OC(=O)[C@H]([C@@H](C)CC)NC(=O)[C@H]([C@@H](C)CC)NC(=O)CC(=O)[C@@H]1C`, the growth was 103%.
On to `Nc1ccc2cc(Br)c3ccccc3c2c1`, for which the growth is 45.6%.

The values are drawn from PubChem BioAssay (NCI).
